Compound activity as filed in PubChem.
This is a sample that favours compounds with a hit; in the whole collection about 1.1% have one here.
HTR5A ag – activates human HTR5A in OPRM1-OPRD1 agonist counter-screen | HTR5A agonist assay, luminescence, cell-based | activation, % at 9.3 µM | hit rate 0.61% among 340,000 | P47898; in the data active = activation mostly above about 9.5%, no sharp cut-off; inactive = mostly below about 7.6%;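 also: 0% = cells with vehicle only and 100% = reference agonist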
Target sequence (P47898 whole entry, looked up): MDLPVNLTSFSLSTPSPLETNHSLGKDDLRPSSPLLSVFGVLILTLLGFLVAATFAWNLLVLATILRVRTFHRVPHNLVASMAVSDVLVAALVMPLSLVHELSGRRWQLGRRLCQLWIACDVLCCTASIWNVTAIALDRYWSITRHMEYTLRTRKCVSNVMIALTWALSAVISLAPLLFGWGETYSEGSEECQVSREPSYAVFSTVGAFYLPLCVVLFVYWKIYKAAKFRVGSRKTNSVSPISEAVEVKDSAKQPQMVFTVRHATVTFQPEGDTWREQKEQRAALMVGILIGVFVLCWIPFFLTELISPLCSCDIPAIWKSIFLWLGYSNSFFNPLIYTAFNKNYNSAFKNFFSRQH
OPRM1-OPRD1 inv – inverse agonists of human mu-delta opioid receptor heterodimerization | P35372+P41143 | cell-based MOR-DOR heterodimer luminescence, inverse agonism | inhibition, % at 9.3 µM | hit rate 0.21% among 340,000; in the data active = inhibition above about 22%, passing the limit was not always enough;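 also: 0% = cells with DMSO and 100% = wells without cells with DMSO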
HTR5A inv ctr – inverse agonist of human HTR5A in OPRM1-OPRD1 counter-screen. P47898. HTR5A cell line, luminescence, inverse agonism. inhibition, % at 9.3 µM. hit rate 0.083% among 340,000. AID 504634; in the data active = inhibition mostly above about 23%, no sharp cut-off; inactive = mostly below about 18%;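 also: 0% = cells with DMSO and 100% = no-cell wells with DMSO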
MOR-DOR ag – OPRM1-OPRD1 heterodimerization agonism. activation, % at 9.3 µM. hit rate 0.3% among 340,000. cells, luminescence; in the data active = activation above about 18%;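 also: 0% = vehicle-treated cells and 100% = reference agonist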
Starred values were filed as active, the others as inactive.

SMILES | HTR5A ag | OPRM1-OPRD1 inv | HTR5A inv ctr | MOR-DOR ag
O=C(Nc1cc(Sc2ccccn2)cc([N+](=O)[O-])c1)c1ccc(Cl)cc1 | 19* | -134 | -22 | 29*
C=CCNc1nc(N(c2ccccc2)c2ccccc2)nc(-n2ccnc2)n1 | 12* | -17 | 3 | 4
Cc1ccc2c(c1)c1nnc(SCC(=O)Nc3ccc(N(C)C)cc3)nc1n2CC(=O)O | 13* | -2 | -48 | 0
CCc1ccc(CN2CCC(Oc3ccc(C(=O)N4CCCC4)cc3)CC2)cc1 | 1 | 16 | 5 | -5
CCN(CC)C(=O)[C@H]1C[C@H](CC(=O)NCC23CC4CC(CC(C4)C2)C3)C(=O)N2CCc3c([nH]c4ccc(Cl)cc34)[C@]12C | 3 | -5 | -12 | 1
COc1ccc(-n2c(C)cc(/C=C3\C(=O)NN(c4ccccc4)C3=O)c2C)cc1 | 1 | -4 | 7 | 1
COC(=O)c1c(-n2cnnn2)sc(C)c1C | 12* | 12 | -16 | -2
CC(=O)n1cc(N(C(=O)CCl)c2ccccc2)c2ccccc21 | 57* | -334 | 5 | 65*
Cc1cccc(NS(=O)(=O)c2cccc3cccnc23)n1 | 13* | 0 | -40 | 0
Oc1cccc2c(NC(=S)Nc3ccc(SC(F)F)cc3)cccc12 | -2 | -36 | 5 | 6
CCOc1cc(C(c2c(C)[nH][nH]c2=O)c2c(C)[nH][nH]c2=O)ccc1OCc1ccc([N+](=O)[O-])cc1 | 11* | 1 | -55 | 0
COc1ccc(NC(=O)c2ccc(F)cc2)cc1S(=O)(=O)Nc1cc(C)ccc1Br | 12* | -33 | -9 | 5
COc1ccc(CNC(=O)COC(=O)/C=C/c2ccc(Cl)cc2)cc1 | -3 | 11 | 10 | -2
O=C(OCC(=O)N1CCc2ccccc21)c1c2c(nc3ccccc13)CCCC2 | 4 | 12 | -12 | -2
O=C(COc1cccc(Br)c1)N/N=C1\CCCc2ccccc21 | 14* | 3 | 3 | 0
CC(=O)N1CCN(c2ncnc3sc(-c4ccccc4)cc23)CC1 | -2 | 9 | 4 | -2
CCCNC(=O)Cc1c(OC)ccc2cc(Br)ccc12 | 13* | -18 | -46 | 3
CC1CCCC(=NNC(=O)C2COc3ccccc3O2)C1 (configuration not stated) | 0 | 10 | 7 | -3
CCc1nnc(NC(=O)c2nc(S(=O)(=O)Cc3cccc(C)c3)ncc2Cl)s1 | 9.1* | -6 | -34 | 1
CN1C(=O)c2cccc3c(S(=O)(=O)Nc4ccccn4)ccc1c23 | 1 | 9 | -2 | -2
CC(=O)N1c2ccc(S(=O)(=O)NCCC(=O)Nc3cccc(Cl)c3)cc2CC1C (configuration not stated) | 1 | -1 | 9 | 0
COc1ccccc1NC(=O)c1ccc(NC(=O)c2nc3nccc(C)n3n2)cc1 | -2 | 11 | 5 | -3
Cc1ccc(C)c(NCC(O)c2ccccc2)c1 (configuration not stated) | 1 | -12 | 19 | 2
O=c1c2ccccc2nc(/C=C/c2ccccc2)n1CCCO | 9.9* | 15 | -35 | -3
O=S(=O)(NCc1ccccc1)c1ccc(S(=O)(=O)N2CCCCC2)cc1 | 4 | 0 | -14 | 0
SMILES | HTR5A ag | OPRM1-OPRD1 inv | HTR5A inv ctr | MOR-DOR ag
CC(=O)c1ccc(OCC(=O)N(C)CC(=O)Nc2ccc(N3CCOCC3)cc2)cc1 | 0 | 8 | 6 | -2
CC1CCN(CCCn2c(=S)[nH]c3c(sc4ccc([N+](=O)[O-])cc43)c2=O)CC1 | 9.7* | -8 | -27 | 2
O=C(O)CSCC(=O)N1CCN(c2ccnc3cc(Cl)ccc23)CC1 | 11* | 11 | -39 | -2
COc1ccc(CNC(=O)COC(=O)CN2C(=O)C3CC=CCC3C2=O)cc1 (configuration not stated) | 4 | 13 | -15 | -2
O=C(O)c1nn(CCOc2c(Cl)cccc2Cl)c(=O)c2ccccc12 | 3 | -55 | 4 | 8
COc1ccc(C2c3ccc(O)cc3Oc3ncn4nc(-c5ccccn5)nc4c32)cc1 (configuration not stated) | 12* | -80 | -17 | 16
COc1ccc(CN(CCN(C)C)c2ccccn2)cc1 | 8 | 15 | -30 | -3
Cc1cc(=O)oc2cc(OCC(=O)Nc3ccc(N4CCC(C)CC4)cc3)ccc12 | 11* | -83 | -36 | 16
Cc1ccc2nc(Cl)c3nnnn3c2c1 | 0 | 38* | 0 | -7
CCO[C@@H]1OC(C(=O)NCc2ccccc2)=C[C@H](c2ccc3c(c2)OCO3)[C@H]1CCCO | -1 | 8 | -26 | -2
OC(C1=CC(=Cc2ccncc2)c2ccccc21)c1ccncc1 (configuration not stated) | 10 | -6 | -39 | 1
Cc1ccc(Cn2c(SCC(=O)NCC3CCCO3)nc3c2c(=O)n(C)c(=O)n3C)cc1 (configuration not stated) | 4 | 1 | -11 | 0
CC(NC(=O)COC(=O)c1ccccc1O)C1CC2CCC1C2 (configuration not stated) | 4 | 1 | -10 | 0
COc1ccc(/C=C/C(=O)NC(=S)Nc2ccc(S(N)(=O)=O)cc2)cc1OC | -3 | 20 | 8 | -4
